Most compounds without a hit are left out; they make up all but 0.44% or so of the library.
ERG-DNA inh – blocks human ERG Ets domain binding to DNA; P11308; fluorescence polarization, His-ERG Ets domain / labelled DNA; Potency, µM (doses to about 76.9 µM), for inactives: at the top dose FP activity, negative = inhibition, actives largely listed as inhibitors; 370,000 compounds, 0.028% hits; AID 624246; active = well fitted inhibition curve with a large enough effect in the polarisation, with a control signal flat; inconclusive = small, poorly fitted or top-dose-only effect, or effect the other way, or a change in a side signal; inactive = no such curve, though single readings can be large or run the other way; the % refers to the polarisation;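 note: polarization taken with two DNA probes labelled with fluorescein and Texas red; % of control where 0% means no effect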
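His-tagged ERG Ets domain (1 uM in the protein solution; 300mM KCl, 50mM Tris-HCl, 1mM EDTA, 1mM DTT, pH 7.5) received compound, then a probe mix of 5 nM fluorescein-DNA and 100nM Texas-615-DNA. Fluorescence polarization was read for both dyes.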
TRb SRC2 PPI – disrupts binding of human TR beta to SRC2; TRbeta-SRC2 peptide binding, fluorescence polarization; receptor liganded with 1 µM T3; Potency, µM (highest dose often 106 µM), without a hit: at the highest dose activity change, negative = inhibition, actives largely listed as inhibitors; 280,000 compounds, 0.065% hits;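 note: plate controls were bound peptide for no effect and peptide without receptor for full effect; nearly all actives have a fitted effect of over 50% in size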
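Binding of a 20-amino-acid Texas Red SRC2 peptide (20 nM) to TRb ligand-binding domain (0.6 uM) with agonist T3 at 1 uM was followed by fluorescence polarization after a 5 hr room-temperature incubation.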
Anesthetic bind – binds horse apoferritin like a general anesthetic | P02791 | apoferritin/1-aminoanthracene competitive binding, fluorescence | Potency, µM (highest dose often 77.5 µM), for the others: at the top dose activity change, negative = displacement, usual class: inhibitors | 350,000 compounds, 0.074% hits | AID 485281; note: % is set by controls: 0 for no effect and ±100 for the full control effect; nearly all actives have a fitted effect of over 20% in size
Target sequence (P02791 2-175 limits assumed): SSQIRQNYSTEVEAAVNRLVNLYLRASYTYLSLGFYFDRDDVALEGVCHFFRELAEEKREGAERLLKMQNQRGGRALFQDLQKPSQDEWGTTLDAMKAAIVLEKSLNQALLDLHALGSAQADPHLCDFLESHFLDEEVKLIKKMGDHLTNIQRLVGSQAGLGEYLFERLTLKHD
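Horse-spleen apoferritin (10 uM) was mixed with 50% saturated 1-aminoanthracene in PBS, exposed to compounds for 10 min at room temperature, and read for fluorescence (ex 380 nm, em 535 nm). Competitive displacement was fitted with a four-parameter Hill equation.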
RGS12 GoLoco inh – RGS12 GoLoco-Gai1 interaction inhibition. P63096. Gai1:RGS12 GoLoco peptide FP, rhodamine, 10 min. Potency, µM (titrated, usually from 61.6 µM), without a hit: top-dose activity, negative = inhibition, usual class: inhibitors. 230,000 compounds, 0.44% hits; active = well fitted inhibition curve with a large enough effect, not every such curve was filed as active; inactive = no such curve, though single readings can be large or run the other way; note: % is set by controls: 0 for no effect and ±100 for the full control effect; nearly all actives have a fitted effect of over 30% in size
Target sequence (P63096 whole entry, looked up): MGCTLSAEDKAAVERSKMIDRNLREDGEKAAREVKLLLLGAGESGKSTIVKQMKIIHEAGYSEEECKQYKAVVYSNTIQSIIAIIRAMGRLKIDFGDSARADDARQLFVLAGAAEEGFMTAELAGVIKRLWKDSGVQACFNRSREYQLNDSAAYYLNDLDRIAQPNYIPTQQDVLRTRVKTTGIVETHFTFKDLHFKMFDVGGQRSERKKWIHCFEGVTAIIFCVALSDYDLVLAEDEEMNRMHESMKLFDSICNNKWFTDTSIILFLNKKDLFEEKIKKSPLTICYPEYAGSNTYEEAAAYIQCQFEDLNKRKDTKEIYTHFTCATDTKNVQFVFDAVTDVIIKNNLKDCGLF
TexasRed fluor – alters Texas Red total fluorescence, flagging assay interference; TRb/SRC2 Texas Red total fluorescence interference; Potency, µM (series often up to 106 µM), for inactives: top-dose fluorescence change, negative = quenching; 280,000 compounds, 0.29% hits; AID 1479; active = well fitted curve in either direction with a large enough effect; inconclusive = small, poorly fitted or top-dose-only effect; note: % is set by controls: 0 for no effect and ±100 for the full control effect
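Human TRβ ligand-binding domain (0.6 uM) and Texas Red SRC2 peptide (20 nM) in Tris buffer with 1 uM T3 and 5% DMSO were incubated with pinned compound for 5 hr at ambient temperature. Total fluorescence was computed as S + 2P (555/632 nm).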
* hit, by the source's call; ! = repeats disagree; [ ] = another dose, or the depositor's remark. Unless noted, calls come from the whole dose curve; as a rule, active = well fitted curve in the direction sought with a large enough effect; inconclusive = small, poorly fitted or top-dose-only effect, or another doubt; inactive = no such curve, though single readings can be large; an effect the other way counts as inactive or inconclusive. Potency is the fitted concentration of half-maximal effect.

For C[N+]1(CC#CC(O)(c2ccccc2)c2ccccc2)CCCC1 the results were ERG-DNA inh 1%, TRb SRC2 PPI 0%, Anesthetic bind -5%, RGS12 GoLoco inh -40% and TexasRed fluor 2%.
NC(=O)c1cc(-c2ccccc2)nc(N2CCOCC2)n1 was read as ERG-DNA inh -6%, TRb SRC2 PPI 7%, Anesthetic bind 4%, RGS12 GoLoco inh 1% and TexasRed fluor 0%.
COc1ccc(-c2cc(C(F)(F)F)nc(-n3cncn3)n2)cc1 was read as ERG-DNA inh -5%, TRb SRC2 PPI -22%, Anesthetic bind 32µM*, RGS12 GoLoco inh -7% and TexasRed fluor -4%.
Oc1ccc(NCc2ccccc2OCc2ccccc2Cl)cc1 was read as ERG-DNA inh inconclusive, TRb SRC2 PPI -19%[11.2 µM], Anesthetic bind inconclusive and TexasRed fluor inconclusive.
`COc1ccc(-c2ccc(-c3noc(-c4ccco4)n3)c(OC)n2)cc1` gave ERG-DNA inh -10%, TRb SRC2 PPI 1%, Anesthetic bind 7%, RGS12 GoLoco inh 33% and TexasRed fluor -1%.
For CCOc1ccc(-c2cc(-c3nc(-c4ccc(OC)c(OC)c4)no3)[nH]n2)cc1 the results were ERG-DNA inh 0%, TRb SRC2 PPI 3%, Anesthetic bind 9% and TexasRed fluor -1%.
For Cc1ccc2[nH]c(=O)c(CN(C(=O)c3cccc(Cl)c3)C(C)(C)C)cc2c1 the results were ERG-DNA inh -3%, TRb SRC2 PPI -18%[53 µM], Anesthetic bind -11% and TexasRed fluor 32µM*[quencher].
Screening COc1ccc(NC(=O)CSc2nc(N)c3cc4c(nc3n2)CCCC4)cc1 returned ERG-DNA inh 2%, TRb SRC2 PPI 3%, Anesthetic bind -10%, RGS12 GoLoco inh 13% and TexasRed fluor 1%.
`O=C(NC1CCc2ccccc21)c1cc(COc2cncc(Cl)c2)on1` (centres undefined) gave ERG-DNA inh 27% and Anesthetic bind 45µM*.
For CN(C)C1CCN(CCCOc2ccc(-c3ccc(C#N)cc3)cc2)C1 (centres undefined) the results were TRb SRC2 PPI -2%, Anesthetic bind -13% and TexasRed fluor -9%.
Screening CN(c1ccc(OCC(=O)OCC(=O)Nc2ccc(Br)cc2)cc1)S(=O)(=O)c1cccs1 returned ERG-DNA inh -10%, TRb SRC2 PPI -4%, Anesthetic bind 8%, RGS12 GoLoco inh 11% and TexasRed fluor -2%.
For CCN1CCN(c2oc(-c3ccc(COc4ccccc4C)o3)nc2C#N)CC1 the results were ERG-DNA inh -1%, TRb SRC2 PPI -11%, Anesthetic bind 62% and TexasRed fluor 28µM*[quencher].
For COC(=O)c1ccccc1 the results were TRb SRC2 PPI -2%, RGS12 GoLoco inh 7% and TexasRed fluor -1%.
Screening CCCNC(=O)N1N=C(c2ccc(N)cc2)c2cc3c(cc2C1C)OCO3 (centres undefined) returned TRb SRC2 PPI -5%, Anesthetic bind -4% and TexasRed fluor inconclusive.
CC1CCc2c(sc3nn[nH]c(=O)c23)C1 (centres undefined) was read as TRb SRC2 PPI -7%, Anesthetic bind 25µM*, RGS12 GoLoco inh 13% and TexasRed fluor -1%.
CCC(C)OC(=O)N1CCCCC1CCO (centres undefined) was read as TRb SRC2 PPI -8%[201 µM] and TexasRed fluor -10%[201 µM].
C=CCN(CC=C)S(=O)(=O)c1ccc(NC(=S)NC(=O)c2ccc(-c3ccccc3)cc2)cc1 was read as ERG-DNA inh 3%, TRb SRC2 PPI 9%, Anesthetic bind inconclusive, RGS12 GoLoco inh 14% and TexasRed fluor 1%.
CCOc1ccc(C(=O)CCN2CCCCCC2)cc1 was read as ERG-DNA inh 0%, TRb SRC2 PPI -22%, Anesthetic bind -14%, RGS12 GoLoco inh 4% and TexasRed fluor -6%.
Screening COc1cc(/C=C2/S/C(=N/S(=O)(=O)Cc3ccccc3)NC2=O)c([N+](=O)[O-])cc1OC returned ERG-DNA inh -13%, TRb SRC2 PPI -7%, Anesthetic bind -7%, RGS12 GoLoco inh 25µM* and TexasRed fluor 3%.
Screening CCCCCCCCCc1ccccc1 returned TRb SRC2 PPI 7%[201 µM] and TexasRed fluor -2%[201 µM].
`Nc1ccc2nc(-c3ccc(O)cc3)sc2c1` gave ERG-DNA inh 10%, TRb SRC2 PPI -15%[53 µM], Anesthetic bind 45% and TexasRed fluor 79µM*[quencher].
Screening CCC1Cc2cc(O)ccc2C2=C1c1ccc(O)cc1CC2CC (centres undefined) returned TRb SRC2 PPI 3%, Anesthetic bind -8% and TexasRed fluor 2%.
`CC[n+]1cc(-c2ccccc2)nc(N2CCOCC2)n1` gave TRb SRC2 PPI 2%, Anesthetic bind -15%, RGS12 GoLoco inh 7.1µM* and TexasRed fluor -1%.
COc1ccccc1N1CCN(C(=O)CNS(=O)(=O)c2ccc(Br)s2)CC1 was read as ERG-DNA inh -3%, TRb SRC2 PPI inconclusive, Anesthetic bind -3% and TexasRed fluor 79µM*[quencher].
For COc1nc(-c2ccccc2)ccc1-c1noc(-c2ccco2)n1 the results were ERG-DNA inh 13%, TRb SRC2 PPI -4%, Anesthetic bind -4%, RGS12 GoLoco inh 3.5µM* and TexasRed fluor 3%.
Screening Nc1cc(C(=O)O)c(N)c2c1C(=O)c1ccccc1C2=O returned ERG-DNA inh -1%, TRb SRC2 PPI 40µM*, Anesthetic bind -9%, RGS12 GoLoco inh -11% and TexasRed fluor 45µM*[fluorescent].
CN1CCC(=O)N(C(CSc2ccc(Br)cc2)c2ccccc2)CC1 (centres undefined) was read as TRb SRC2 PPI 3%, Anesthetic bind -7% and TexasRed fluor 0%.
Screening CCCCOCCOCCOC(=O)CCCCC(=O)OCCOCCOCCCC returned TRb SRC2 PPI -3%[201 µM] and TexasRed fluor -6%[201 µM].
For Cn1c(C(C#N)C2=C(Cl)C(=O)N(c3ccccc3)C2=O)nc2ccccc21 (centres undefined) the results were TRb SRC2 PPI 45µM*, Anesthetic bind -20%, RGS12 GoLoco inh 14% and TexasRed fluor inconclusive.
Screening Cc1ccc2c(Cl)cc(Cl)c(OCC(=O)OCC(=O)Nc3ccc(C#N)cc3)c2n1 returned ERG-DNA inh -6%, TRb SRC2 PPI -7%, Anesthetic bind 3%, RGS12 GoLoco inh 20µM* and TexasRed fluor -3%.
For Cn1c(-n2cccc2)c(-c2c(-c3ccccc3)[nH]c3c2c(=O)n(C)c(=O)n3C)c(=O)n(C)c1=O the results were ERG-DNA inh -1%, TRb SRC2 PPI -11%, Anesthetic bind 39% and TexasRed fluor 25119µM*[quencher].
CCc1cccc(C)c1NC(=O)c1cn2c3c(ccc(Cl)c3c1=O)OC(C)C2 (centres undefined) was read as ERG-DNA inh 4%, TRb SRC2 PPI -19%, Anesthetic bind 48% and TexasRed fluor 100µM*[quencher].

Source: PubChem BioAssay
